# Screening data from PubChem BioAssay.
# ALDH1A1 inh – inhibitors of human aldehyde dehydrogenase 1A1. Potency, µM (top dose mostly 75.3 µM), without a hit: at the highest dose activity, negative = inhibition, usual class: inhibitors. 7.3% of 220,000 active. Purified ALDH1A1, NADH fluorescence, propionaldehyde substrate. AID 1030; active = well fitted inhibition curve with a large enough effect, not every such curve was filed as active; inconclusive = small, poorly fitted or top-dose-only effect, or another doubt; inactive = no such curve, though single readings can be large or run the other way;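 note: plate controls were no enzyme wells and a reference inhibitor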
# Target sequence (P00352 whole entry, looked up): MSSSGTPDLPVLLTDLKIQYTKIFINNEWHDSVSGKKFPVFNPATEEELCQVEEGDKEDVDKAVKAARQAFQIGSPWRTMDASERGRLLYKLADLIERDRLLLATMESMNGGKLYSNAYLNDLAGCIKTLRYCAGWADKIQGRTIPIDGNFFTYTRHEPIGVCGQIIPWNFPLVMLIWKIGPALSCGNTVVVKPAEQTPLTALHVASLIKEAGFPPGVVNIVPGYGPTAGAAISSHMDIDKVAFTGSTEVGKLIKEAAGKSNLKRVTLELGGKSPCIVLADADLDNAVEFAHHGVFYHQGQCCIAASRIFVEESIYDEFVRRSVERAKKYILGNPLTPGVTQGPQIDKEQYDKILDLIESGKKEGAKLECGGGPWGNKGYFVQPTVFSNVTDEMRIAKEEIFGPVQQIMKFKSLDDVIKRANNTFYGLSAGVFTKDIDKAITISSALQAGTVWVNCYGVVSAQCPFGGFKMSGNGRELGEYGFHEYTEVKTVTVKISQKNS
# Lamin A splicing – modulators of lamin A splicing | HeLa LMNA splicing GFP/RFP minigene ratio, 48 h | Potency, µM (doses to about 46.1 µM), for inactives: top-dose ratio change, negative = inhibition, actives largely listed as inhibitors | 0.01% of 200,000 active | AID 1487; active = well fitted inhibition curve with a large enough effect in the signal ratio, with a control signal flat, not every such curve was filed as active; inconclusive = small, poorly fitted or top-dose-only effect, or effect the other way, or a change in a side signal; the % refers to the signal ratio; note: % is set by controls: 0 for no effect and ±100 for the full control effect
#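 S3 HeLa stable clones carrying a lamin A-EGFP splicing minigene plus DsRed2 were seeded at 600 cells/well in Opti-MEM with 2% FBS, pin-dosed and incubated 48 h at 37°C. Acumen cytometry (488 nm) gave the GFP/RFP total-intensity ratio.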
# HttQ103 aggreg – reduces HttQ103-GFP aggregates in PC12 cells; Potency, µM (top dose mostly 46.1 µM), without a hit: top-dose activity change, negative = inhibition, actives largely listed as inhibitors; PC12 HttQ103-GFP aggregates, Acumen cytometry, 40 h; 1.1% of 220,000 active; note: % is set by controls: 0 for no effect and ±100 for the full control effect; nearly all actives have a fitted effect of over 60% in size
#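 Huntingtin Q103 exon 1–GFP aggregates in induced PC12 cells (100 nM tebufenozide) were quantified by cytometry from lysates, with compounds dosed in titration.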
# HPGD block – blocks human HPGD enzyme activity | 4.3% of 150,000 active | purified HPGD, NADH fluorescence kinetic, PGE2 substrate | Potency, µM, for inactives: at the highest dose activity change, negative = inhibition, hits mostly inhibitors | P15428; active = well fitted inhibition curve with a large enough effect, not every such curve was filed as active; inconclusive = small, poorly fitted or top-dose-only effect, or another doubt; inactive = no such curve, though single readings can be large or run the other way; note: % is set by controls: 0 for no effect and ±100 for the full control effect
#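 NADH formation kinetics: reaction with 30 uM PGE2 and 1 mM NAD+ (final), 20 nM enzyme, Tris-HCl pH 8 with Tween 20, after 15 min compound preincubation at room temperature. Fluorescence change, last versus first of five reads.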
# HTT ATP protect – protects HTT-Q103 PC12 cells, measured by ATP; PC12 HTT-Q103 induced, cytoprotection, ATP luminescence, 40 h; Potency, µM (top dose mostly 56.4 µM), without a hit: cytoprotection (ATP increase), actives largely listed as activators; 0.14% of 230,000 active; note: % of control where 0% means no effect; nearly all actives have a fitted effect of over 45% in size
#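 Stable PC12 Q103-GFP cells in serum-supplemented, phenol red-free DMEM; induction by tebufenozide at 100 nM final; compound dose series; cell viability quantified luminescently from ATP.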
# Luc counter – blocks Kinase-Glo luciferase, a counter-screen artifact. Kinase-Glo luciferase, ATP luminescence, 8 min. 0.28% of 200,000 active. AID 1379. Potency, µM (series often up to 38.3 µM), without a hit: at the top dose activity change, negative = inhibition, actives largely listed as inhibitors; note: % is set by controls: 0 for no effect and ±100 for the full control effect; nearly all actives have a fitted effect of over 60% in size
#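 Light output from Kinase-Glo luciferase with luciferin and 10 uM ATP in 50 mM imidazole pH 7.2, KCl, MgCl2, Tween 20, BSA; compound pin-delivered, 8-min ambient incubation, then luminescence read.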
# The depositor's hits bear a star; ? = inconclusive; · = not tested or not shown; [ ] = dose if it differs, or a comment. Most compounds without a hit are left out; they make up all but 9% or so of the library. Unless noted, calls come from the whole dose curve; as a rule, active = well fitted curve in the direction sought with a large enough effect; inconclusive = small, poorly fitted or top-dose-only effect, or another doubt; inactive = no such curve, though single readings can be large; an effect the other way counts as inactive or inconclusive. Potency is the fitted concentration of half-maximal effect.
SMILES,ALDH1A1 inh,Lamin A splicing,HttQ103 aggreg,HPGD block,HTT ATP protect,Luc counter
O=c1cc(NCc2ccc3c(c2)OCO3)[nH]c(=O)n1-c1ccc(Cl)cc1,-7%,2%,-6%,-8%,11%,1%
O=C(NNc1c2ccccc2nc2ccccc12)c1ccc(O)cc1,2%,?,?,-11%,-17%[10 µM],-11%
CCCOc1ccc(C(=O)NC(=S)Nc2nc3ccc(C)cc3s2)cc1,24%,8%,14%,0%,19%,3%
O=C(Cc1ccc(Cl)cc1Cl)Nc1cccc(S(=O)(=O)Nc2ccccc2F)c1,3.5µM*,?,7%,3.5µM*,21%[10 µM],4%
O=c1[nH][nH]c(=S)c(=O)[nH]1,?,·,·,4µM*,-9%[10 µM],-5%[7.66 µM]
CC(=O)Nc1ccc(NC(=O)Cc2sc(C)nc2-c2ccc(C)cc2)cc1,5%,-6%,19%,-1%,24%[10 µM],1%
CN1CCN/C1=C(/C(Cl)=C(Cl)Cl)[N+](=O)[O-],4%,·,16µM*,·,-27%,0%
O=C1COc2ccc(C(=O)CSc3nnnn3-c3ccccc3)cc2N1,5µM*,8%,4%,-19%,-7%[10 µM],-2%
CCc1nn2cc(C(=O)c3cc(C)ccc3O)cnc2c1-c1ccc(F)cc1,?,?,-18%,16µM*,-25%[10 µM],-4%
COC(=O)c1cc(CSc2nnc(NC3CCCCC3)s2)oc1C,?,?,28µM*,-26%,7%,-1%
Cc1ccc(OCCCNC2CCCC2)cc1,5%,-3%,4%,0%,-6%[10 µM],3%
CC1(C)Cc2c(sc(NC(=O)c3ccccc3)c2C(=O)O)CO1,22µM*,·,·,·,·,-2%
COc1cc2c(cc1OC)C1=NC(=O)CN1C(SCc1ccc(C)cc1)=N2,?,-2%,-24%,-11%,13%[10 µM],0%
CCSc1nc(-c2ccc(OC)cc2)cc(-c2ccccc2)c1C#N,?,1%,?,?,-3%,19%
CCOC(=O)C1CCN(C(=O)CSc2n[nH]c(=O)[nH]c2=O)CC1,-2%,-2%,24%,-13%,-7%[10 µM],-1%
O=C1N/C(=C/c2cccn2-c2ccc(F)cc2)C(=O)N1Cc1ccccc1,16µM*,-8%,32%,-17%,-25%,-1%
CC(=O)c1ccc(S(=O)(=O)N2CCNCC2)cc1,?,·,-16%[9.22 µM],·,4%[10 µM],·
O=C(O)c1cccc(NC(=O)c2cccc(S(=O)(=O)Nc3cccc(C(=O)O)c3)c2)c1,·,-6%[46 µM],·,·,·,·
COc1cccc(-n2nnnc2SCC(=O)NC2CCCC2)c1,-13%,7%,3%[9.22 µM],-26%,6%,1%
Cn1c(-c2ccccc2)cnc1SCc1nc2ccccc2c(=O)[nH]1,32µM*,-3%,-9%,-21%,-28%[10 µM],-15%
C=CCNC(=S)N/N=C(\C)c1ccccn1,?,?,3.5µM*,-22%,-61%[10 µM],-2%
COc1ccc(C(C)=O)cc1COC(=O)c1cccc(N(C)C)c1,?,?,3%,?,-13%,-2%
CCNC(=O)OCC(CC)NC(=O)OCC(C)C (stereo not given),1%,-9%,5%,-8%,-4%,17%
N#Cc1ccc(NC(=S)NC(=O)CCc2ccc(S(=O)(=O)N3CCOCC3)cc2)cc1,16µM*,·,4%,·,·,-2%
Cc1ccc(C(=O)N/N=C2\CCSC2)cc1[N+](=O)[O-],13µM*,-9%,?,-7%,·,1%
SMILES,ALDH1A1 inh,Lamin A splicing,HttQ103 aggreg,HPGD block,HTT ATP protect,Luc counter
COCC(=O)Nc1nnc(COc2ccc(Cl)cc2)s1,-2%,-19%,-4%,-18%,-4%[10 µM],-5%
Cc1ccc(C)n1-c1nc(=S)[nH][nH]1,25µM*,-1%,14%,16µM*,-6%,-2%
O=C(CSc1nc2ccccc2c(=O)n1Cc1ccccc1)NCc1ccco1,?,0%,-14%,-23%,-4%,-1%
Cc1ccc(/C=C(\NC(=O)c2ccccc2)C(=O)NCCc2ccccn2)o1,22µM*,2%,8%,-18%,2%[0.074 µM],-2%
COc1cc2ncnc(Nc3cccc(Br)c3)c2cc1OC,-11%,·,·,-21%,-21%[1.9 µM],-1%
COC(=O)CN1C(=O)N/C(=C/c2cc(Cl)c(OC)c(OC)c2)C1=O,4µM*,·,-11%,·,-23%,2%
CCOc1ccc(S(=O)(=O)Nc2ccc(S(=O)(=O)N3CCCC3)cc2)cc1,3.2µM*,-11%,-4%,-7%,-20%,3%
COc1ccc(NC(=O)c2cccc([N+](=O)[O-])c2)cc1,?,·,-12%,·,-76%,?
O=c1oc2ccccc2n1CCc1ccccc1,?,?,-1%,-15%,3%[10 µM],-5%
CC(=O)NC(=S)NNC(=O)CCc1ccccc1,20µM*,·,35%[9.22 µM],·,-35%,1%
O=C(NNc1c(Cl)cccc1Cl)c1cccs1,25µM*,·,1%[9.22 µM],·,4%[10 µM],·
COc1ccc(N(C)C(=O)c2cc3c(Cl)nc4ccccc4c3s2)cc1,-6%,?,16%,16µM*,11%[10 µM],3%
O=C(NC(=S)Nc1ccc(Cl)cn1)C(c1ccccc1)c1ccccc1,?,?,?,-16%,-13%,-3%
COc1ccc(NC(=O)CC2Nc3cc(C)c(C)cc3NC2=O)c([N+](=O)[O-])c1 (stereo not given),5%,·,15%[9.22 µM],·,-47%[10 µM],-2%
COc1ccccc1Nc1nc(N)nc(CN2CCN(Cc3ccc4c(c3)OCO4)CC2)n1,·,·,-9%[9.22 µM],·,3%[10 µM],·
CC(C)C(=O)NC(=S)N(Cc1ccccc1)Cc1ccccc1,-11%,-2%,0%,-13%,24%[10 µM],-2%
S=P(N1CC1)(N1CC1)N1CC1,-4%,?,3%,10µM*,-66%,-6%
O=c1c(-c2ccc(Cl)cc2)nc2cnc(Oc3ccccc3)nc2n1C1CC1,?,·,·,-11%,20%,-6%
O=C(Nc1nc2ccccc2[nH]1)c1ccccc1F,2%,?,-12%,-2%,-170%[0.074 µM],2µM*
CCN(C(=O)CN1CCCCC1)C1(C)C(=O)c2ccccc2C1=O,0%,3%,?,-25%,15%[10 µM],-1%
